Source: PubChem
TEAD-YAP block: TEAD-YAP interaction inhibition | HEK-TIYL cells, TEAD-Gal4/YAP UAS-luciferase luminescence | inhibition, % at 9.12 µM | 1.4% of 640,000 active | AID 1259422; in the data active = inhibition above about 32%
GPR151 activ: activators of human GPR151 | Q8TDV0 | PathHunter beta-arrestin GPR151 cells, luminescence | activation, % at 11.2 µM | 1% of 650,000 active | AID 1508602; in the data active = activation above about 4.9%
FBW7 activator: human FBW7 E3 ligase activation, primary screen. Q969H0. 0.13% of 650,000 active. normalized activity (activation), % at 26.1 µM. AlphaScreen FBW7–phospho-cyclin E peptide binding, activator screen; in the data active = normalized activity above about 1.9%;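 note: purified mutant Fbw7 with reduced substrate affinity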
Target sequence (Q969H0 whole entry, looked up): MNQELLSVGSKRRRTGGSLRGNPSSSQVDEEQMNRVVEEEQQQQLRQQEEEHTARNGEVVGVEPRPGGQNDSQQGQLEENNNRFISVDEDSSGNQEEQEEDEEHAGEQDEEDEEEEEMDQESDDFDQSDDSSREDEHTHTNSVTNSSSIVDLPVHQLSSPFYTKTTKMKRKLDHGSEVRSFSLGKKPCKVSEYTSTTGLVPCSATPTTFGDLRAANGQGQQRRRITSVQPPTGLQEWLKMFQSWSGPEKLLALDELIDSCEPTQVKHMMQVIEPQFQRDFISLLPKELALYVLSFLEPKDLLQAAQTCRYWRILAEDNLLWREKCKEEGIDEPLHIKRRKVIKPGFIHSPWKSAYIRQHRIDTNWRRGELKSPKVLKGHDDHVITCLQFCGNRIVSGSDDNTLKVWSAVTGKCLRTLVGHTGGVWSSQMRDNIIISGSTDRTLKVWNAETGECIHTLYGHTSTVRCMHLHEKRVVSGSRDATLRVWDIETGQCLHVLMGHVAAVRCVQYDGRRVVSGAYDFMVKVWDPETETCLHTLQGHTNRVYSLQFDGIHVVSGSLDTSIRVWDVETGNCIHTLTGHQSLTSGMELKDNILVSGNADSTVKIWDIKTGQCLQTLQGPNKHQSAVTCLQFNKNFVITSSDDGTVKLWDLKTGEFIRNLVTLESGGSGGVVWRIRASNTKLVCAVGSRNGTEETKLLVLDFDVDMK
MITF primary: inhibitors of human MITF | 0.91% of 650,000 active | O75030 | AlphaScreen MITF homodimerization, bead proximity signal | inhibition, % at 2.6 µM; in the data active = inhibition above about 50%
MITF inh conf: human MITF inhibition, confirmation. inhibition, % at 2.6 µM. AlphaScreen MITF homodimerization, biotin/His-MITF beads. shares compounds with MITF primary. 16% of 4,700 active;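 active = inhibition above a cutoff derived from the DMSO control wells, cut at about 28% in these data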;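 note: inhibitors lower the bead chemiluminescence by keeping MITF from dimerizing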
AlphaScreen DR: counter-screen: compounds optically interfering with AlphaScreen; 6% of 480 active; AID 1259373; shares compounds with MITF primary; AlphaScreen optical interference counterscreen, cell-free; IC50, µM; call rule not given here
AS interf ctr: counter-screen: compounds optically interfering with AlphaScreen | shares compounds with MITF primary | LysRS AlphaScreen counterscreen, signal interference, triplicate | inhibition, % at 2.6 µM | 7.6% of 4,700 active | AID 1259376;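 active = inhibition above a cutoff derived from the DMSO control wells, cut at about 30% in these data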
Each line names hits and unclear results; the compound was inactive in the other large screens (follow-up assays come after a bar, where shown); ! = not confirmed by another sample. The list is not random: actives were taken first. Their share in the collection is about 3.4%.

CCOc1ccc(CN2CCN(Cc3cccnc3)CC2)cc1	MITF primary 55 | MITF inh conf 35 | AlphaScreen DR inactive | AS interf ctr inactive
COc1cccc(CN2CCN(Cc3ccccn3)CC2)c1	MITF primary 51 | MITF inh conf inactive | AS interf ctr inactive
Cc1ccc(-c2ncn(-c3ccc(Nc4ncc5ccc(-c6cnn(C)c6)cc5n4)cc3)n2)cn1	none
CCCN(CCC)C(=O)c1c(NC(=O)c2cccnc2)sc2c1CCCCC2	none
CCOc1ccc(OCC)c(S(=O)(=O)NCc2cccnc2)c1	MITF primary 56.5 | MITF inh conf inactive | AS interf ctr inactive
CC(C)C(NCCC(=O)c1ccc(Br)cc1)C(=O)O (stereo unspecified)	none
O=c1/c(=C/c2ccco2)sc2n1CN(c1ccc3c(c1)OCO3)CN=2	none
FC(F)(F)c1ccccc1CN1CCC(N2CCCC2)CC1	MITF primary 57.2 | MITF inh conf inactive | AS interf ctr inactive
CN(C)c1ccc(NC2=CC(=O)N(CCc3ccccc3)C2=O)cc1	none
CCOc1cccc(OCCN2CCNCC2)c1	MITF primary 75 | MITF inh conf inactive | AS interf ctr inactive
COC(=O)Cc1cc(=O)n(-c2nc3ccccc3[nH]2)[nH]1	MITF primary 94 | MITF inh conf 72 | AS interf ctr 99
O=C1CCCN1CCn1cnc2c(Nc3ccc4c(c3)OCO4)nc(Nc3nccc4ccccc34)nc21	none
COc1ccc(-c2cnn3c(NCc4ccc5c(c4)OCO5)ccnc23)cn1	none
Cc1cc2nc(-c3ccc(N)cc3O)oc2cc1C	none
CC(N)C(=O)Nc1ccccc1-c1ccccc1 (stereo unspecified)	none
CC12CCc3ccccc3C1(C)OC(=O)O2 (stereo unspecified)	none
COC(CNc1cc(-c2ccccn2)nc(-c2ccccn2)n1)OC	MITF primary 113.7 | MITF inh conf 116.1 | AS interf ctr 100.3
COc1ccc(CN2CCN(Cc3ccc(Br)cc3)CC2)cc1OC	MITF primary 73.6 | MITF inh conf inactive | AS interf ctr inactive
CCN1CCN(CCCOc2cccc(Oc3ccccc3)c2)CC1	MITF primary 69 | MITF inh conf inactive | AS interf ctr inactive
COc1cc(NC(=O)CSc2nnnn2-c2ccc3c(c2)OCO3)cc(OC)c1OC	none
CC(=O)c1ccc(OCC(O)CN(C)CCC#N)cc1 (stereo unspecified)	MITF primary 66.2 | MITF inh conf inactive | AS interf ctr inactive
Nc1ccc(C(=O)O)c(O)c1	MITF primary 87.5! | MITF inh conf 71.7 | AlphaScreen DR inactive | AS interf ctr inactive
O=C(COC(=O)C1CCC(=O)N1)Nc1ccccc1Br (stereo unspecified)	MITF primary 52.8 | MITF inh conf inactive | AS interf ctr inactive
CN1CCCN(Cc2cc(F)ccc2F)CC1	MITF primary 70 | MITF inh conf inactive | AS interf ctr inactive
COc1ccccc1CN1CCC(N2CCN(c3ccccc3)CC2)CC1	MITF primary 68 | MITF inh conf inactive | AS interf ctr inactive
Cc1cc(-n2c(C)ccc2-c2ccccc2)ccc1F	none
COc1cc(CN2CCN(Cc3ccc(Br)cc3)CC2)cc(OC)c1OC	MITF primary 81.5 | MITF inh conf inactive | AS interf ctr inactive
CS(=O)(=O)N(CC(=O)Nc1cccc(F)c1)c1ccccc1F	none
COc1ccccc1NC(=O)CNCCN1CCOCC1	MITF primary 86 | MITF inh conf inactive | AS interf ctr inactive
CC(C)c1ccc(Nc2nc(CC(=O)O)cs2)cc1	none
Clc1cccc(OCCN2CCNCC2)c1	none
Cc1nc(C)n(-c2ccc(Nc3cc(-n4cc(N(c5cccnc5)c5cccnc5)cn4)ccn3)cc2)n1	MITF primary 50.8 | MITF inh conf 52.2 | AlphaScreen DR inactive | AS interf ctr inactive
O=C(CN1CCSCC1)N/N=C/c1cccnc1	MITF primary 51.2 | MITF inh conf inactive | AS interf ctr inactive
O=C(CSC1=NC(=O)C(Cc2ccccc2)C(=O)N1)Nc1ccccc1 (stereo unspecified)	none
Cc1cccc(NC(=O)CSc2ncc(-c3ccccc3)[nH]2)c1	MITF primary 80.6 | MITF inh conf inactive | AS interf ctr inactive
COc1ccc(N(C(=O)COc2ccc(Br)cc2)S(=O)(=O)c2ccc(C)cc2)cc1	MITF primary 62 | MITF inh conf inactive | AS interf ctr inactive
Cn1c(-c2ccc(F)cc2)cnc1NCc1cccc([N+](=O)[O-])c1	MITF primary 58.8 | MITF inh conf inactive | AS interf ctr inactive
COCc1c(C(=O)N/N=C\c2ccccc2O)nnn1-c1nonc1N	none
Nc1nc(NCCN2CCOCC2)nc2c1ncn2-c1ccsc1	none
COc1cccc(C(=O)N2CCN(Cc3c[nH]c4ccccc34)CC2)c1	MITF primary 73 | MITF inh conf inactive | AS interf ctr inactive
O=C(CCCCC1SCC2NC(=O)NC21)NC1(c2ccc(F)cc2)CCCC1 (stereo unspecified)	MITF primary 109 | MITF inh conf 88 | AlphaScreen DR 4.3 | AS interf ctr inactive
CCOc1ccc(-c2nnc(SCC(N)=O)n2-c2ccccc2)cc1	none
CS(=O)(=O)N1CCC(N2CCN(Cc3ccccc3)CC2)CC1	MITF primary 54.0 | MITF inh conf inactive | AS interf ctr inactive
C=CCNC(=O)/C(C#N)=C/c1c(Oc2ccc(C)cc2)nc2c(C)cccn2c1=O	none
COc1ccc(OC)c(CN2CCN(Cc3cc(OC)c(OC)c(OC)c3)CC2)c1	MITF primary 68.3 | MITF inh conf inactive | AS interf ctr inactive
CC1=C(C(=O)OC2CCCC2)C(c2ccc(O)cc2)NC(=O)N1 (stereo unspecified)	none
Cc1cncc2c(S(=O)(=O)N3CC[C@@H](NC(=O)C(O)c4ccc(F)cc4F)C3)cccc12 (stereo partly specified)	MITF primary 59 | MITF inh conf 58 | AlphaScreen DR inactive | AS interf ctr inactive
O=C(NCCN1CCOCC1)c1ccc2nc(NC3CCN(Cc4ccccc4)CC3)sc2c1	none
Cc1cc(C)c2nc3c(cc2c1)CN(Cc1ccco1)C(=O)CO3	none
Cn1c2ccccc2c2c(C(=O)NCCN3CCOCC3)cn(C3CCCCC3)c(=O)c21	none
CCOC(=O)C1CCCN(Cc2cccc(Br)c2)C1 (stereo unspecified)	MITF primary 53 | MITF inh conf 35 | AlphaScreen DR inactive | AS interf ctr inactive
CN(Cc1cnn(C)c1)C(=O)CC1C(=O)NCCN1Cc1ccc(-c2ccccc2)cc1 (stereo unspecified)	none
COc1ccccc1NS(=O)(=O)c1ccc2oc(=O)ccc2c1	none
COc1cc2nc(Nc3ccccn3)nc(Nc3ccc(Oc4ccccc4)cc3)c2cc1OC	none
COc1ccc(OC)c(CN2CCN(Cc3cccn3C)CC2)c1	MITF primary 63 | MITF inh conf inactive | AS interf ctr inactive
COc1cccc(C2C(C#N)=C(N)Oc3c2ccc2ccccc32)c1 (stereo unspecified)	TEAD-YAP block 57.9
CCOC(=O)c1c(C)c(C(=O)Nc2ccc(C(=O)OC)cc2)c(C)n1CC	none
O=C(O)c1cc(-c2ccco2)nc2ccc(Br)cc12	MITF primary 58 | MITF inh conf inactive | AS interf ctr inactive
Cc1nc2c(ccc3nc(NC(=O)c4ccc(S(=O)(=O)N(CC(C)C)CC(C)C)cc4)sc32)s1	none
